# Reference: the supplement of paper PMC8728848
# This excerpt belongs to a sample that is enriched for the strongest signals.
# Tests used:
# Experiment in all cases: glycan array binding signal (z-score within array); higher = stronger binding
# Settings in all cases: glycan notation: IUPAC condensed, linker removed
# [1] = biological target: GalNAc(b1-6)GalNAc
# Procedure, shortened: (§1)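 Glycan array data were curated from 3228 arrays in the Consortium for Functional Glycomics database and kept only where the protein sequence was available. Glycan names were converted to IUPAC-condensed notation, and columns mapping to the same glycan were averaged. The binding signal is a within-array Z-score, averaged across arrays of the same protein sequence at different concentrations or buffers and across linkers. Negative Z-scores can be read as non-binding.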
# [2] = biological target: GalNAc6S(b1-4)GlcNAc
# Procedure, shortened: as §1
# [3] = biological target: Glc(a1-4)Glc(a1-4)Glc(a1-4)Glc
# Procedure, shortened: as §1
# [4] = biological target: Glc(b1-6)Glc
# Procedure, shortened: as §1
# [5] = biological target: GlcNAc(a1-4)Gal(b1-3)GlcNAc
# Procedure, shortened: as §1
# [6] = biological target: GlcNAc(a1-4)Gal(b1-4)GlcNAc(b1-3)Gal(b1-4)[Fuc(a1-3)]GlcNAc(b1-3)Gal(b1-4)[Fuc(a1-3)]GlcNAc
# Procedure, shortened: as §1
# [7] = biological target: GlcNAc(b1-3)Gal(b1-4)GlcNAc
# Procedure, shortened: as §1
# [8] = biological target: GlcNAc(b1-3)Gal(b1-4)GlcNAc(b1-2)Man(a1-3)[GlcNAc(b1-3)Gal(b1-4)GlcNAc(b1-2)Man(a1-6)]Man(b1-4)GlcNAc(b1-4)GlcNAc
# Procedure, shortened: as §1
# [9] = biological target: GlcNAc(b1-3)Gal(b1-4)GlcNAc(b1-3)Gal(b1-4)GlcNAc(b1-2)[GlcNAc(b1-3)Gal(b1-4)GlcNAc(b1-3)Gal(b1-4)GlcNAc(b1-6)]Man(a1-6)[GlcNAc(b1-3)Gal(b1-4)GlcNAc(b1-3)Gal(b1-4)GlcNAc(b1-2)Man(a1-3)]Man(b1-4)GlcNAc(b1-4)[Fuc(a1-6)]GlcNAc
# Procedure, shortened: as §1
# [10] = biological target: Kdn(a2-3)Gal(b1-3)GalNAc
# Procedure, shortened: as §1
# [11] = biological target: Neu5Ac(a2-3)Gal(b1-4)GlcNAc(b1-3)Gal(b1-3)GlcNAc
# Procedure, shortened: as §1
# [12] = biological target: Neu5Ac(a2-3)Gal(b1-4)GlcNAc(b1-3)Gal(b1-4)GlcNAc(b1-2)Man(a1-3)[Neu5Ac(a2-3)Gal(b1-4)GlcNAc(b1-3)Gal(b1-4)GlcNAc(b1-2)Man(a1-6)]Man(b1-4)GlcNAc(b1-4)GlcNAc
# Procedure, shortened: as §1
# [13] = biological target: Neu5Ac(a2-3)Gal(b1-4)[Fuc(a1-3)]GlcNAc(b1-2)Man
# Procedure, shortened: as §1
# [14] = biological target: Neu5Ac(a2-3)Gal(b1-4)[Fuc(a1-3)]GlcNAc(b1-3)Gal(b1-4)GlcNAc
# Procedure, shortened: as §1
# [15] = biological target: Neu5Ac(a2-6)Gal(b1-4)GlcNAc(b1-2)Man(a1-3)[Neu5Ac(a2-3)Gal(b1-4)GlcNAc(b1-2)Man(a1-6)]Man(b1-4)GlcNAc(b1-4)GlcNAc
# Procedure, shortened: as §1
# [16] = biological target: Neu5Ac(a2-6)Gal(b1-4)GlcNAc6S
# Procedure, shortened: as §1
# [17] = biological target: Neu5Ac(a2-8)Neu5Ac
# Procedure, shortened: as §1
# [18] = biological target: Neu5Ac(a2-8)Neu5Ac(a2-8)Neu5Ac
# Procedure, shortened: as §1
# [19] = biological target: Neu5Ac9Ac(a2-6)Gal(b1-4)GlcNAc
# Procedure, shortened: as §1
# [20] = biological target: Neu5Gc(a2-3)Gal(b1-4)GlcNAc
# Procedure, shortened: as §1
# [21] = biological target: Neu5Gc(a2-3)Gal(b1-4)[Fuc(a1-3)]GlcNAc
# Procedure, shortened: as §1
# [22] = biological target: Neu5Gc(a2-8)Neu5Ac(a2-3)Gal(b1-4)GlcNAc
# Procedure, shortened: as §1
# [23] = biological target: Fuc(a1-2)Gal(b1-3)GalNAc(a1-3)[Fuc(a1-2)]Gal(b1-4)GlcNAc
# Procedure, shortened: as §1
# [24] = biological target: Fuc(a1-2)Gal(b1-3)GlcNAc(b1-3)[Gal(b1-4)GlcNAc(b1-6)]Gal(b1-4)Glc
# Procedure, shortened: as §1
# [25] = biological target: Fuc(a1-2)Gal(b1-3)[Fuc(a1-4)]GlcNAc(b1-2)Man(a1-3)[Fuc(a1-2)Gal(b1-3)[Fuc(a1-4)]GlcNAc(b1-2)Man(a1-3)]Man(b1-4)GlcNAc(b1-4)GlcNAc
# Procedure, shortened: as §1
# [26] = biological target: Fuc(a1-2)Gal(b1-4)Glc
# Procedure, shortened: as §1
# [27] = biological target: Fuc(a1-2)Gal(b1-4)GlcNAc(b1-6)GalNAc
# Procedure, shortened: as §1
# [28] = biological target: Fuc(a1-2)Gal(b1-4)[Fuc(a1-3)]GlcNAc
# Procedure, shortened: as §1
# [29] = biological target: Fuc(a1-2)Gal3S(b1-4)GlcNAc
# Procedure, shortened: as §1
# [30] = biological target: Fuc(a1-2)[GalNAc(a1-3)]Gal(b1-4)GlcNAc(b1-2)Man(a1-3)[Fuc(a1-2)[GalNAc(a1-3)]Gal(b1-4)GlcNAc(b1-2)Man(a1-6)]Man(b1-4)GlcNAc(b1-4)[Fuc(a1-6)]GlcNAc
# Procedure, shortened: as §1
# [31] = biological target: Fuc(a1-2)[GalNAc(a1-3)]Gal(b1-4)GlcNAc(b1-3)Gal(b1-4)GlcNAc
# Procedure, shortened: as §1
# [32] = biological target: Fuc(a1-2)[GalNAc(a1-3)]Gal(b1-4)[Fuc(a1-3)]GlcNAc
# Procedure, shortened: as §1
# [33] = biological target: Fuc(a1-3)[Gal(b1-4)]GlcNAc(b1-3)Gal(b1-4)[Fuc(a1-3)]GlcNAc
# Procedure, shortened: as §1
# [34] = biological target: Fuc(a1-3)[Gal(b1-4)]GlcNAc6S
# Procedure, shortened: as §1
# [35] = biological target: Gal(a1-3)Gal(b1-3)GlcNAc(b1-2)Man
# Procedure, shortened: as §1
# [36] = biological target: Gal(b1-3)GlcNAc(a1-3)Gal(b1-4)GlcNAc
# Procedure, shortened: as §1
# [37] = biological target: Gal(b1-3)GlcNAc(b1-3)Gal(b1-4)GlcNAc
# Procedure, shortened: as §1
# [38] = biological target: Gal(b1-4)GlcNAc(b1-3)Gal(b1-3)GlcNAc
# Procedure, shortened: as §1
# [39] = biological target: Gal(b1-4)GlcNAc(b1-3)Gal(b1-4)GlcNAc(b1-3)Gal(b1-4)GlcNAc(b1-3)Gal(b1-4)GlcNAc(b1-3)Gal(b1-4)GlcNAc(b1-2)Man(a1-3)[Gal(b1-4)GlcNAc(b1-3)Gal(b1-4)GlcNAc(b1-3)Gal(b1-4)GlcNAc(b1-3)Gal(b1-4)GlcNAc(b1-3)Gal(b1-4)GlcNAc(b1-2)Man(a1-6)]Man(b1-4)GlcNAc(b1-4)[Fuc(a1-6)]GlcNAc
# Procedure, shortened: as §1
# [40] = biological target: Gal(b1-4)GlcNAc(b1-3)Gal(b1-4)[Fuc(a1-3)]GlcNAc(b1-3)Gal(b1-4)[Fuc(a1-3)]GlcNAc
# Procedure, shortened: as §1
# [41] = biological target: Gal3S(b1-3)[Fuc(a1-4)]GlcNAc
# Procedure, shortened: as §1
# [42] = biological target: Gal4S(b1-4)GlcNAc
# Procedure, shortened: as §1
# [43] = biological target: Gal6S(b1-4)GlcNAc
# Procedure, shortened: as §1
# [44] = biological target: GalNAc(a1-3)GalNAc(b1-3)Gal(a1-4)Gal(b1-4)GlcNAc
# Procedure, shortened: as §1
# [45] = biological target: GalNAc(b1-4)GlcNAc
# Procedure, shortened: as §1
# [46] = biological target: GalNAc(b1-4)GlcNAc(b1-2)Man(a1-3)[GalNAc(b1-4)GlcNAc(b1-2)Man(a1-6)]Man(b1-4)GlcNAc(b1-4)GlcNAc
# Procedure, shortened: as §1
# [47] = biological target: GalNAc3S(b1-4)GlcNAc3S
# Procedure, shortened: as §1
# [48] = biological target: Glc(a1-6)Glc(a1-6)Glc
# Procedure, shortened: as §1
# [49] = biological target: GlcNAc(b1-2)Gal(b1-3)GalNAc
# Procedure, shortened: as §1
# [50] = biological target: GlcNAc(b1-2)[GlcNAc(b1-4)]Man(a1-3)[GlcNAc(b1-2)Man(a1-6)]Man(b1-4)GlcNAc(b1-4)GlcNAc
# Procedure, shortened: as §1
# [51] = biological target: GlcNAc(b1-3)Gal(b1-4)GlcNAc(b1-3)Gal(b1-4)GlcNAc(b1-3)Gal(b1-4)GlcNAc(b1-3)Gal(b1-4)GlcNAc(b1-2)Man(a1-3)[GlcNAc(b1-3)Gal(b1-4)GlcNAc(b1-3)Gal(b1-4)GlcNAc(b1-3)Gal(b1-4)GlcNAc(b1-3)Gal(b1-4)GlcNAc(b1-2)Man(a1-6)]Man(b1-4)GlcNAc(b1-4)[Fuc(a1-6)]GlcNAc
# Procedure, shortened: as §1
# [52] = biological target: GlcNAc(b1-3)Gal(b1-4)GlcNAc(b1-3)Gal(b1-4)GlcNAc(b1-3)GalNAc
# Procedure, shortened: as §1
binder,measurement,setting,value
Vd7LysM (Verticillium dahliae) (protein) RRGPEPKYPPAAGTSSYCSYWVDYEGDKSCSRVLEDNVVVLKDFARWNPTVGADCSGIKAGNSYCVEAFGEPEPIEVTTTTRAATTTTQPTATTTTFANGIATPQPTQSGMVTNCNKFHWIAEGVSCSQVISFQKITLADFVKWNPSVKSDCSGMWAGVNVCVGVVGSSTDTAKPTTTAPSNGVVTPQPTQPSMVTNCNKFHWIAKGVTCQQVISYQKISLADFVKWNPSVLSDCSGMWAEVQVCVGVIGSTPTTLATTTTTAGNGVSTPLPTQPGMVTNCAKFHWVAKGVTCNQIYSFQKITLEQFVSYNPTVKSDCSGMQAEVQVCVGLIAGTTPTTTRPPTTTAPGNGVSTPQPTQPGMVTNCAKFHWVAKGVTCNQIYSFQKITLEQFVSFNPTVKSDCTGMQAEVNVCVGLIGGNPTPTQTGNGIATPTPIQPGMVSNCKKFHWIAQGVTCQQVISFQKITLADFVKWNTGVGSDCRTMWAETNVCVGV,glycan array binding signal (z-score),[1],0.192
same,glycan array binding signal (z-score),[2],0.22
same,glycan array binding signal (z-score),[3],0.035
same,glycan array binding signal (z-score),[4],-1.06
same,glycan array binding signal (z-score),[5],-0.658
same,glycan array binding signal (z-score),[6],1.23
same,glycan array binding signal (z-score),[7],0.117
same,glycan array binding signal (z-score),[8],2.67
same,glycan array binding signal (z-score),[9],2.72
same,glycan array binding signal (z-score),[10],3.09
same,glycan array binding signal (z-score),[11],1.03
same,glycan array binding signal (z-score),[12],2.5
same,glycan array binding signal (z-score),[13],-0.307
same,glycan array binding signal (z-score),[14],0.427
same,glycan array binding signal (z-score),[15],0.213
same,glycan array binding signal (z-score),[16],0.8
same,glycan array binding signal (z-score),[17],-0.418
same,glycan array binding signal (z-score),[18],-0.119
same,glycan array binding signal (z-score),[19],2.97
same,glycan array binding signal (z-score),[20],0.306
same,glycan array binding signal (z-score),[21],0.377
same,glycan array binding signal (z-score),[22],-0.354
"EfCBM33A (Enterococcus faecalis), Q838S1 (protein) MKKSLLTIVLAFSFVLGGAALAPTVSEAHGYVASPGSRAFFGSSAGGNLNTNVGRAQWEPQSIEAPKNTFITGKLASAGVSGFEPLDEQTATRWHKTNITTGPLDITWNLTAQHRTASWDYYITKNGWNPNQPLDIKNFDKIASIDGKQEVPNKVVKQTINIPTDRKGYHVIYAVWGIGDTVNAFYQAIDVNIQ",glycan array binding signal (z-score),[23],-0.436
same,glycan array binding signal (z-score),[24],-0.026
same,glycan array binding signal (z-score),[25],0.371
same,glycan array binding signal (z-score),[26],0.342
same,glycan array binding signal (z-score),[27],1.05
same,glycan array binding signal (z-score),[28],0.633
same,glycan array binding signal (z-score),[29],0.017
same,glycan array binding signal (z-score),[30],-0.321
same,glycan array binding signal (z-score),[31],0.048
same,glycan array binding signal (z-score),[32],-1.09
same,glycan array binding signal (z-score),[33],0.008
same,glycan array binding signal (z-score),[34],0.882
same,glycan array binding signal (z-score),[35],1.41
same,glycan array binding signal (z-score),[36],0.358
same,glycan array binding signal (z-score),[37],2.06
same,glycan array binding signal (z-score),[38],-0.608
same,glycan array binding signal (z-score),[39],8.45
same,glycan array binding signal (z-score),[40],0.067
same,glycan array binding signal (z-score),[41],2.81
same,glycan array binding signal (z-score),[42],-1.18
same,glycan array binding signal (z-score),[43],0.105
same,glycan array binding signal (z-score),[44],-0.606
same,glycan array binding signal (z-score),[45],1.05
same,glycan array binding signal (z-score),[46],3.54
same,glycan array binding signal (z-score),[47],0.074
same,glycan array binding signal (z-score),[48],0.821
same,glycan array binding signal (z-score),[49],-0.504
same,glycan array binding signal (z-score),[50],0.123
same,glycan array binding signal (z-score),[51],4.24
same,glycan array binding signal (z-score),[52],0.242
